Hits are enriched below; roughly 7.6% of the tested compounds scored in any of these assays.
SW480 rereplic: A quantitative high throughput screen for small molecules that induce DNA re-replication in SW480 colon adenocarcinoma cells; SW480 DNA re-replication, Hoechst DNA content imaging, 48 h; Potency, µM (titrated, usually from 46.1 µM), without a hit: top-dose re-replication activation, most hits filed as activators; 340,000 tested, 1.8% active; AID 624297, 2012; note: potency is the fitted concentration of half-maximal effect; % of control where 0% means no effect; nearly all actives have a fitted effect of over 55% in size
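Image-based read-out: total Hoechst fluorescence of nuclei (405 nm excitation, 500-530 nm emission), with hits raising the fraction of high-intensity nuclei. SW480 colon cells incubated 48 hr with compounds at 37 C.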
KCNH2 3.1 inh: qHTS for Inhibitors of KCHN2 3.1: Mutant qHTS; 340,000 tested, 0.95% active; U2OS KCNH2 3.1, thallium flux FluxOr; hits give low values; activity change, % (tested at about 1.8 µM);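 active = maximum activity change below -70%; inconclusive = maximum activity change from -70% to -50%; inactive = maximum activity change above -50%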;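 note: thallium influx rate constant from kinetic fluorescence after stimulation buffer; % is set by controls: 0 for no effect and ±100 for the full control effect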
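U2OS cells transduced with KCNH2 3.1 mutant virus (1.77 x 10^8 /mL, 4 h), plated overnight at 37 C, loaded 45 min with FluxOr dye plus Red40 quencher. Thallium flux rate constant from kinetic reads after stimulation buffer, normalised to controls.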
hERG WT inh: qHTS for Inhibitors of KCHN2 3.1: Wildtype qHTS; Voltage-gated inwardly rectifying potassium channel KCNH2 (Homo sapiens), Q12809; U2OS, BacMam KCNH2, thallium flux FluxOr; hits give low values; activity change, % at 1.84 µM; 340,000 tested, 0.37% active; AID 720551, 2013;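 active = maximum activity change below -70%; inconclusive = maximum activity change between -70% and -50%; inactive = maximum activity change above -50%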; note: % is set by controls: 0 for no effect and ±100 for the full control effect
Target sequence (Q12809 whole entry, looked up): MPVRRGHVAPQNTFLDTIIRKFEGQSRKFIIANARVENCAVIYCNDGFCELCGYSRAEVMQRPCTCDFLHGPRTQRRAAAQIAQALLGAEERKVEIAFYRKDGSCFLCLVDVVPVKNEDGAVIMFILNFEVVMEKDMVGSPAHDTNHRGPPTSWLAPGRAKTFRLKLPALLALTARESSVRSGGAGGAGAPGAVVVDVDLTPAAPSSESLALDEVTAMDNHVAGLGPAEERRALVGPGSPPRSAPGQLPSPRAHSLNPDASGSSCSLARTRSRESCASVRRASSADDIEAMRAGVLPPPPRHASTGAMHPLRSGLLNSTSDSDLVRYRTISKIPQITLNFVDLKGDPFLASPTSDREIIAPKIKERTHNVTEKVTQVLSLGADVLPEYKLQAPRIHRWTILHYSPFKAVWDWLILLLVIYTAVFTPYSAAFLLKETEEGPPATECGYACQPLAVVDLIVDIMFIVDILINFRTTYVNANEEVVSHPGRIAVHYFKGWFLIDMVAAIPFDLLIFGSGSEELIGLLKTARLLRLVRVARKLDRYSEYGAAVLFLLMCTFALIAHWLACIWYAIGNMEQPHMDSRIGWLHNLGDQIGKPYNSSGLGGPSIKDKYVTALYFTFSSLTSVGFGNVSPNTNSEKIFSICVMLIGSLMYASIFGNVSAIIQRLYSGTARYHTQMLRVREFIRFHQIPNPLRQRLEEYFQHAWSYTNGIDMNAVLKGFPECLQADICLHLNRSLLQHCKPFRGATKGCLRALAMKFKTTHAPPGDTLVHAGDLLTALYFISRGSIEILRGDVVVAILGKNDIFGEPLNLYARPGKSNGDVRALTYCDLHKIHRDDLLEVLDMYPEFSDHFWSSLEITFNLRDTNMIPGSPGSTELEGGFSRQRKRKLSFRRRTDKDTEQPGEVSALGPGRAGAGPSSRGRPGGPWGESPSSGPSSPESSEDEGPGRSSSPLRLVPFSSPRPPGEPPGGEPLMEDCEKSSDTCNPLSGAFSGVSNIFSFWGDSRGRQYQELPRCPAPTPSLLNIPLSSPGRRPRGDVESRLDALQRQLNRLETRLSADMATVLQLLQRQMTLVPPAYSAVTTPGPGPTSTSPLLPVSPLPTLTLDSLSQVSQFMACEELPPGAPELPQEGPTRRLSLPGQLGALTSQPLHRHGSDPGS
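U2OS cells transduced with wild-type KCNH2 virus are loaded with FluxOr dye for 45 min, and thallium flux is measured in kinetic reads before and after stimulation buffer. Rate constants are normalized to DMSO controls.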
KB-V1 MDR tox: qHTS assay for MDR1-selective chemotherapeutics: Primary screen using the drug-selected MDR subline cells KB-V1; KB-V1 MDR cells viability, CellTiter-Glo, 72 h; Potency, µM (series often up to 46.1 µM), hits mostly cytotoxic; 400,000 tested, 3.4% active; note: potency is the fitted concentration of half-maximal effect; % is set by controls: 0 for no effect and ±100 for the full control effect; nearly all actives have a fitted effect of over 60% in size
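Drug-selected KB-V1 cells, grown in DMEM lacking phenol red with 10% FBS, receive compound titrations; after three days at 37 degrees C, surviving cell ATP is quantified by CellTiter-Glo luminescence and responses normalized and curve-fitted.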
KB-3-1 cytotox: qHTS assay for MDR1-selective chemotherapeutics: Primary screen using the parental adenocarcinoma cell KB-3-1. KB-3-1 viability, CellTiter-Glo ATP luminescence, 72 h. Potency, µM (titrated, usually from 46.1 µM), most hits filed as cytotoxic. 400,000 tested, 1.4% active; note: potency is the fitted concentration of half-maximal effect; % is set by controls: 0 for no effect and ±100 for the full control effect; nearly all actives have a fitted effect of over 60% in size
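KB-3-1 cells, DMEM (no phenol red) + 10% FBS; compound by pin transfer, 72 h, 37 °C. Readout: CellTiter-Glo luminescence after 10 min. Data normalized, curve-fitted.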
MCF10A rerep: A quantitative high throughput screen for small molecules that induce DNA re-replication in MCF 10a normal breast cells | MCF 10A DNA re-replication, Hoechst nuclear intensity, 48 h | Potency, µM (doses to about 46.1 µM), for the others: at the top dose activity, positive = re-replication, usual class: activators | 350,000 tested, 2.9% active | AID 624296, 2012; note: potency is the fitted concentration of half-maximal effect; % of control where 0% means no effect; nearly all actives have a fitted effect of over 50% in size
* marks the source's active call; other numbers are inactive results; i = inactive; u = inconclusive; x = not tested or not shown. Unless noted, calls come from the whole dose curve; as a rule, active = well fitted curve in the direction sought with a large enough effect; inconclusive = small, poorly fitted or top-dose-only effect, or another doubt; inactive = no such curve, though single readings can be large; an effect the other way counts as inactive or inconclusive.

SMILES	SW480 rereplic	KCNH2 3.1 inh	hERG WT inh	KB-V1 MDR tox	KB-3-1 cytotox	MCF10A rerep
COc1ccc(CNCCC(c2ccc(OC(C)C)cc2)c2ccccc2OC)cc1 (stereo not drawn)	u	17	x	21µM*	u	u
O=C(Nc1c(Cl)cc(Cl)cc1C(=O)NCCN1CCOCC1)c1ccc(Cl)cc1Cl	-2%	-12	38	u	i	24%
COc1ccc(/C=N\NC(=O)c2ccc(-c3ccccc3)cc2)c(OC)c1OC	15%	x	5	i	i	-3%
COc1ccccc1NS(=O)(=O)c1cccc(C(=O)N/N=C/c2ccc([N+](=O)[O-])o2)c1	13µM*	-2	7	u	u	21µM*
O=C(CCCn1c(=S)[nH]c2cc3c(cc2c1=O)OCO3)N1CCN(c2ccccc2)CC1	-8%	3	2	i	i	1%
CC(=O)N1c2ccccc2C(=O)C1N1CCN(c2cccc(C)c2C)CC1 (stereo not drawn)	x	x	x	i	i	x
Clc1ccc(/C=C/c2ccc3ccccc3n2)cc1Cl	x	x	x	i	u	x
COC(=O)c1ccccc1COc1cccn2c(N(C)CC3CC3)c(C)nc12	x	x	x	15µM*	u	x
CC(=O)OCC1OC(COC(C)=O)(c2ccc(C)cc2)C(OC(C)=O)C1OC(C)=O (stereo not drawn)	-1%	-2	-12	i	i	-2%
O=C(N/N=C/c1ccc(OC(F)F)cc1)c1cccc(S(=O)(=O)N2CCOCC2)c1	-9%	6	5	i	i	1%
C[C@H](CCC(=O)OCc1cn(CC(=O)c2ccc(O)cc2)nn1)C1CC[C@H]2[C@@H]3CC[C@@H]4C[C@H](O)CC[C@]4(C)[C@H]3C[C@H](O)[C@]12C (stereo partly drawn)	-3%	-5	30	i	i	u
O=C(Nc1ccncc1)C1c2ccccc2Oc2ccccc21	-3%	6	2	15µM*	i	-1%
COc1cccc(S(=O)(=O)Nc2ccc(C(=O)Nc3ccncc3)cc2)c1	1%	6	6	21µM*	u	u
O[C@@H]1CN(CC2CCCCC2)[C@@H](c2ccccc2)C[C@H]1n1cc(-c2ccc(F)cc2)nn1	x	-34	3	i	16µM*	x
COc1ccc(C(=O)c2cn(Cc3ccc(F)cc3)c3ccc(C)cc3c2=O)cc1	x	x	x	i	i	x
CN(C)c1nc(NCc2ccccc2)nc(N/N=C/c2ccc3c(c2)OCO3)n1	26%	-21	-5	u	i	23µM*
Cn1c(=O)c(C(=O)NNC(=O)c2ccccc2F)c(O)c2ccccc21	u	-6	-2	u	u	19%
CCOc1ccc(S(=O)(=O)NCCc2csc(-c3ccc(Cl)cc3)n2)cc1	x	x	x	i	i	x
CCCCCC(=O)Nc1cccc(C2=NOC3(C2)C[C@H](C(N)=O)N(C(=O)c2ccccc2C(=O)c2ccccc2)C3)c1 (stereo partly drawn)	-2%	8	3	i	i	17%
Cc1cc(C)c(C)c(OCCCCn2cnc3ccccc3c2=O)c1	12%	12	14	23µM*	i	u
Cc1ccc(C(=O)NCc2ccc(N3CCN(C(=O)OC(C)(C)C)CC3)cc2)cc1	-10%	-117*	4	3.7µM*	i	7%
Cc1c(/C=N/NC(=O)c2ccc(O)cc2)c2ccccn2c1C(=O)c1ccc(F)cc1	-10%	-11	-5	18µM*	u	29%
O=C(Cn1cncn1)NCc1cccc(OC(F)F)c1	1%	-21	3	i	i	10%
COc1ccc(Cl)cc1NC(=O)CCS(=O)(=O)c1ccc(C)cc1	-1%	-4	-18	i	i	1%
O=C(NCc1ccccc1)c1cccc(COc2ccc(Cl)cc2)c1	9%	u	6	18µM*	i	8%
SMILES	SW480 rereplic	KCNH2 3.1 inh	hERG WT inh	KB-V1 MDR tox	KB-3-1 cytotox	MCF10A rerep
N#Cc1cc2nc(O)c(O)nc2cc1[N+](=O)[O-]	8%	10	-4	i	i	-4%
N#CC1C=Cc2ccccc2N1C(=O)c1ccccc1 (stereo not drawn)	15%	22	-4	i	i	14%
Cc1ccn(-c2n[nH]c(C)c2[N+](=O)[O-])n1	0%	1	11	i	i	-6%
COC(=O)c1ccc(-n2c(C)cc(C(=O)CSc3cccc[n+]3[O-])c2C)cc1	-4%	17	8	u	i	1.3µM*
O=C(COC(=O)CNC(=O)c1ccccc1Cl)Nc1cc(C(F)(F)F)ccc1Cl	4%	x	x	i	i	15µM*
Cc1cccnc1NC(=O)c1c(O)c2ccccc2n(C)c1=O	13%	3	11	7.3µM*	i	u
O=S(=O)(c1ccc2nc(Cc3cccc(C(F)(F)F)c3)[nH]c2c1)N1CCOCC1	u	-45	6	i	i	2.9µM*
O=C(NNC(=O)c1ccc(F)cc1)C(=O)N1CCCCC1	-4%	4	-17	i	i	-1%
CN(C)S(=O)(=O)c1ccc(C(=O)/C=C/c2cccnc2)cc1	21µM*	15	-1	u	i	16µM*
CCOc1ccc2c(c1)sc(N)[n+]2Cc1cc(C)cc2cccnc12	4.6µM*	-88*	16	1.3µM*	2.6µM*	8.2µM*
CC(=O)c1ccc(Nc2cc(C)nc3c(C)cc(C)cc23)cc1	2.6µM*	13	3	u	u	u
Cc1csc(Sc2ccc([N+](=O)[O-])cc2C(=O)OCC(=O)NC2CCCC(C)C2C)n1 (stereo not drawn)	u	-1	39	i	i	18µM*
O=C1Cc2cc(S(=O)(=O)N3CCN(c4ccc(Cl)cc4)CC3)ccc2N1	x	x	x	u	i	x
CCOc1ccc(CN(C)CC(=O)NCc2ccc(F)cc2)cc1	u	-103*	u	u	i	u
COc1ccccc1Nc1nc(N)nc(CN2CCN(Cc3ccccc3)CC2)n1	-4%	-77*	-21	u	i	8%
